Only some compounds are listed: those with a hit (about 7.3% of all), similar ones and a draw of the others.
VACV Venus inh = inhibitors of vaccinia virus (Venus reporter); Vaccinia virus Venus reporter expression, fluorescence; Potency, µM (titrated, usually from 36.5 µM), for the others: at the top dose activity change, negative = inhibition, usual class: inhibitors; 330,000 tested, 0.46% active; AID 720580; calls by dose curve; tested in A549 cells; further: potency means the concentration at half of the fitted maximal effect; nearly all actives have a fitted effect of over 30% in size
HCV inhibitor = blocks hepatitis C virus; Huh7.5.1 HCVcc-Cre infection, luciferase reporter, 44 h; 340,000 tested, 3.4% active; Potency, µM (series often up to 41.8 µM), without a hit: top-dose activity change, negative = inhibition, actives largely listed as inhibitors; active means well fitted inhibition curve with a large enough effect; inconclusive means small, poorly fitted or top-dose-only effect, or another doubt; inactive means no such curve, though single readings can be large or run the other way; further: potency means the concentration at half of the fitted maximal effect
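Luciferase read-out (15 sec integration) after a 15 min room-temperature substrate step quantifies HCVcc-Cre infection. Cells, 1,000 per well, had compound added 4 h post-plating, then virus at ~0.5 moi, and were cultured 44 h.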
HCMV antiviral = inhibitors of human cytomegalovirus. activity change, negative = inhibition, % at 57.5 µM. HFF cells, HCMV-luciferase reporter, 72 h; hits give low values. 410,000 tested, 4.5% active; in the data active means activity change below about -60%; inconclusive means no clear call, values can overlap the other calls; inactive means above about -39%
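After 16 h attachment at 37C, HFF cells received test compound and HCMV-luciferase (1 PFU/cell); reporter luminescence read 72 h later, data normalized against buffer-only and known inhibitor Salinomycin.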
Vaccinia mCherry = inhibitors of vaccinia virus infection (mCherry reporter signal). 310,000 tested, 0.63% active. AID 720579. Vaccinia virus mCherry reporter infection, fluorescence. Potency, µM (highest dose often 36.5 µM), for the others: at the highest dose activity change, negative = inhibition, usual class: inhibitors; calls by dose curve; tested in A549 cells; further: potency means the concentration at half of the fitted maximal effect; nearly all actives have a fitted effect of over 35% in size
FMDV inh = foot and mouth disease virus antiviral activity. FMDV antiviral cell-based qHTS. Potency, µM (top dose mostly 57.9 µM), without a hit: at the top dose activity change, negative = inhibition, hits mostly inhibitors. 410,000 tested, 1.2% active; calls by dose curve; tested in HEK293T cells; further: read-out not given here; potency means the concentration at half of the fitted maximal effect; nearly all actives have a fitted effect of over 45% in size
An asterisk follows results filed as active; i = inactive; u = inconclusive; x = not tested or not shown; + = active, no number; [ ] = dose if it differs, or a comment. On the % scale 0 is the no-effect control and ±100 the full control effect.

SMILES | VACV Venus inh | HCV inhibitor | HCMV antiviral | Vaccinia mCherry | FMDV inh
O=C(COCc1cc(-c2ccc(F)cc2)on1)Nc1cc(F)ccc1F | 0% | x | 5 | -4% | 0%
COc1ccc(CCNC(=O)C2CC(=O)N(c3ccc(C)cc3)C2)cc1OC (stereo not drawn) | -13% | 6% | 7 | -3% | 17%
Cc1ccc(-n2nnnc2-c2cnn(-c3cccc(F)c3)c2C(F)(F)F)cc1 | x | u | -75* | x | u
COc1ccc(S(=O)(=O)N(CC(=O)NCc2ccccc2OC)c2ccc(C)cc2)cc1 | u | x | -68* | u | 4%
CC(=O)c1cccc(NC(=O)c2cc3c(s2)-c2c(C)cccc2OC3)c1 | 20µM* | x | u | 11µM* | u
CC(=O)c1c(C)[nH]c(C(=O)OCC(=O)Nc2ccc(C)cc2[N+](=O)[O-])c1C | x | 2.8µM* | u | x | 5µM*
Cc1ccc(NC(=O)Cn2c(=O)n(Cc3ccccc3)c(=O)c3c(C)c(C(=O)N(C)C)sc32)c(C)c1 | -2% | x | -23 | -14% | -11%
OCC1CCCCN1CC(O)COC(c1ccc(F)cc1)c1ccc(F)cc1 (stereo not drawn) | x | u | -19 | x | -7%
O=C(Cc1ccc(NC(=O)C2CCCN(C(=O)c3ccccc3)C2)cc1)Nc1cccc(C(=O)N2CCCCC2)c1 (stereo not drawn) | x | x | -25 | x | x
COc1cc2c(cc1OC)C(c1ccc(-c3ccccc3Cl)o1)=NCC2 | x | 5.6µM* | -19 | x | -11%
CC1CCC(C(C)C)C(OC(=O)COC(=O)c2ccccc2N)C1 (stereo not drawn) | -11% | 9% | -16 | -5% | u
CC(C)C[C@H](NC(=O)[C@H](Cc1ccccc1)NC(=O)c1cnccn1)B(O)O | x | x | -99* | x | x
COc1cc(NC(=O)c2ccc(-c3cccc(F)c3)o2)ccc1NC(=O)c1ccccc1Cl | -26% | 7.1µM* | 11 | -29% | u
Cc1ccc(NC(=O)c2ccc(C)cc2)cc1 | -9% | -2% | 88 | -14% | -5%
Cc1cc(NC(=O)c2c(F)cccc2Cl)n(-c2nc3ccccc3[nH]2)n1 | u | 14µM* | u | -22%[1.46 µM] | 0%
CC(=O)c1sc(N/N=C\c2ccccc2O)nc1C | -26% | -23% | 27 | 5µM* | 13%
Cc1ccc(S(=O)(=O)c2nc(Nc3ccccc3C#N)sc2Cl)cc1 | 3% | -22% | u | -16% | 0%
CCn1cc(CN2CCC(C(=O)Nc3ccc(Oc4ccccc4F)cc3)CC2)cn1 | -26% | x | -26 | i | u
Cc1sc2nc(CN(C(=O)NC3CCCCC3)C3CCCC3)[nH]c(=O)c2c1C | x | -3% | -11 | x | 2%
Cc1cc(SCC#N)n2nc(C)c(-c3ccccc3)c2n1 | -27% | u | -73* | u | -10%
COc1ccccc1CN1CCCC2(CCNCC2)C1 | x | x | x | x | -4%
O=C1NC2C(=CC(O)C(O)C2O)c2cc3c(cc21)OCO3 (stereo not drawn) | 1µM* | 0.56µM* | -77* | u | u
O=C1C=C(N2CCOCC2)c2cccc3cccc1c23 | 121% | x | 13 | -6% | -14%
CCOC(=O)C1=CCN(S(=O)(=O)c2ccc(Cl)cc2)C1c1ccc(Br)cc1 (stereo not drawn) | x | x | -32 | x | x
O=C(Nc1cccc(S(=O)(=O)N2CCOCC2)c1)c1ccc(Cl)c([N+](=O)[O-])c1 | -9% | u | 16 | i | 40µM*
SMILES | VACV Venus inh | HCV inhibitor | HCMV antiviral | Vaccinia mCherry | FMDV inh
Cc1cc([N+](=O)[O-])ccc1NC(=O)Nc1ccccc1F | -12% | u | -61* | -17% | -15%
CCN(CC)S(=O)(=O)c1ccc(NC(=O)CSc2nnc3c(n2)[nH]c2ccccc23)cc1 | u | x | x | -13% | x
COCCCNC(=O)c1cc2n(n1)CCCN(Cc1ccc(C)cc1)C2=O | 1% | x | 4 | i | -2%
Oc1ccc(-c2nc3c4c(ncn3n2)-c2ccccc2CC42CCCC2)cc1 | -6% | u | -65* | -14% | 25µM*
Clc1cccc(Cl)c1C[n+]1cccc2ccccc21 | -18% | u | -81* | -28% | u
CCN(CC)c1ccc(CNc2nc3ccccc3n2CCN2CCCCC2)cc1 | u | 11µM* | -99* | u | 0%
O=C(CCCn1c(=S)[nH]c2cc3c(cc2c1=O)OCO3)NCCc1ccc(Cl)cc1 | u | x | -74* | -24% | -21%
COc1ccc(-c2cccc3c2C2CC3CCN2C(=O)OCc2ccccc2)cc1 (stereo not drawn) | -10% | 7.9µM* | -20 | i | -28%
CC1CCCN(C(=O)CSc2c3c(nc4cc(Cl)ccc24)CCCC3)C1 (stereo not drawn) | -15% | x | -39 | -5% | u
Cc1ccc(NC(=O)C2(C)CCN2C(=O)Cc2cc(F)ccc2F)cc1 (stereo not drawn) | -14% | x | 3 | 16% | 0%
COc1cccc(CN(C)C(=O)c2[nH]c(C)c(C(C)=O)c2C)c1OC | -17% | 11µM* | -33 | -4% | u
O=C(Nc1cc2c3c(c1)CC(=O)N3CCC2)c1ccccc1Br | -26% | 10µM* | -11 | -6% | 31%
COc1ccc(OCCCC(=O)Nc2ncn[nH]2)cc1 | 1% | -12% | -8 | i | 3%
O=C(Nc1ccc2c(c1)OCCO2)c1ccc(Br)c(S(=O)(=O)N2CCOCC2)c1 | -14% | u | -37 | -19% | 18µM*
COc1ccc(NC(=O)Cn2cnc3ccc(S(=O)(=O)N4CCC(C)CC4)cc3c2=O)cc1OC | -6% | x | -22 | -2% | -1%
O=C(CCS(=O)(=O)c1ccc(F)cc1)Nc1nc(-c2ccccn2)cs1 | x | -1% | -106* | x | u
CC1CCN(S(=O)(=O)c2ccc3c(c2)N(CC(=O)NCCc2ccc(Cl)cc2)C(=O)CO3)CC1 | -11% | x | -7 | -8% | -13%
CCOc1cccc(-c2nnc3n2N=C(c2cc(OC)ccc2OC)CS3)c1 | 5% | 11µM* | 16 | -8% | u
CC(=NNc1cc(C)c2ccccc2n1)c1ccccn1 | x | x | -98* | x | x
CCOC(=O)Cc1nn(Cc2nc(-c3ccc(C#N)cc3)cs2)c(=O)c2ccccc12 | -4% | 10µM* | u | -2% | 18µM*
CC(=O)Nc1ccc(Nc2nc(C)nc3c2oc2ccccc23)cc1 | x | u | 21 | x | u
Nc1nonc1-n1nnc(C(=O)N/N=C/c2ccc(F)cc2)c1-c1cccs1 | -8% | -11% | + | -15% | 2%
O=C(CN1c2ccccc2S(=O)(=O)c2ccccc21)Nc1ccccc1F | -19% | -3% | -63* | -20% | 0%
COc1ccc(S(=O)(=O)N2CCCC2)cc1OC | 3% | 20% | 34 | -17% | -11%
Fc1ccccc1CNC(=S)NC1CCCCC1 | -10% | u | x | -7% | 23%
COC(=O)C1=C(C)NC(=O)CC1c1ccc(C(=O)OC)cc1 (stereo not drawn) | -20% | 16% | 0 | x | 7%
COc1cc(CC(=O)Nc2cccc(SC)c2)cc(OC)c1OC | -6% | 14µM* | -14 | i | -29%
